The results in this text go back to PubChem BioAssay AID624484 (NMMLSC, 2012).

Each structure is given as a SMILES string. The list shows a part of the results. Calls of active or inactive are those of the source.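 Rule for the calls: active = compounds whose half-maximal effective concentration is below 100 µM; inactive = the rest.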

A short description of this test: empty-vector K562 compound effect – cell-based, flow cytometry, cherry pick set 2, counter-screen for ABCB6 inhibitor project, dose response (AID 624484). (Flow cytometry measures light scatter and fluorescence of single cells or particles in a stream.)

Turning to `Cc1ccc(CS(=O)(=O)c2ncc(Cl)c(C(=O)Nc3nnc(C)s3)n2)cc1`, the outcome was inactive.
